Drawing on PubChem BioAssay AID588473 (Sanford-Burnham Center for Chemical Genomics, 2011), this text covers activation for 92 molecules.

The campaign covered roughly 350,000 compounds. About 1,600 (0.46%) were called active.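 How the source made its calls: active means activation of at least 50%, plus an integration ratio under a set limit after plate pattern correction; inactive means the rest.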 For the sample, actives were picked, then their nearest neighbours and some compounds at random.

For the test, the system named is CRF-binding protein / CRF receptor 2 complex (human). The test can be described thus: activators of CRF-R2 with CRF-BP – cell-based, HEK293, calcium dye fluorescence, uHTS, primary screen (AID 588473).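 Further: plate controls were neutral control wells without compound for no effect and CRF at EC100 for full effect.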 Conditions: calcium dye fluorescence (FLIPR), at 13.2 µM, hits give high values, percent of saturating CRF peptide response.
On to `O=C(NNC(=S)NC(=O)c1cn(-c2ccccc2)nc1-c1ccccc1)c1ccncc1`, for which the activation was 27.4% (inactive).
The same measure for `COc1ccc(/C=C(\C#N)C(=O)OCC(=O)N(C)C2CCS(=O)(=O)C2)cc1` (configuration not stated): -0.47% (inactive); for `CCN=c1sc(C(=O)Nc2ccccc2)c(C)n1CC`: -2.99% (inactive).
The same measure for `COc1ccc2c(c1)OC(O)(C(F)(F)C(F)F)CC2=O` (configuration not stated): 66.2% (active); for `COC(=O)C(C)Oc1ccc2c(-c3cccc([N+](=O)[O-])c3)cc(=O)oc2c1` (configuration not stated): -3.43% (inactive).
For `O=S1(=O)C=C(SCCN2CCCC2)c2ccccc21` the value was 0.69% (inactive); for `CC(C(=O)NC1CCS(=O)(=O)C1)N1C(=O)/C(=C/c2ccc(Cl)cc2)SC1=S` (configuration not stated), 0.11% (inactive); for `O=C(Nc1ccccc1)c1ccccc1NC(=O)C(F)(F)F`, 55.4% (active).
`CN1C(=O)/C(=C\c2ccc(-c3ccccc3)o2)SC1=S`: the activation was 177% (active).
For `COc1ccc(C2CC(c3cccs3)Nc3nnnn32)cc1` (configuration not stated) the value was -1.43% (inactive); for `COc1ccc(/C=C(\C#N)C(=O)ONC2=NCCCCC2)cc1`, -0.53% (inactive); for `CC(C)CCNC(=O)CC1C(=O)N(Cc2ccccc2)C(C)c2nc3ccccc3n21` (configuration not stated), -1% (inactive).
For `Cc1nn(-c2ccc(F)cc2)c(Cl)c1/C=C(/CCC(=O)O)c1nc2ccccc2s1` the value was 0.68% (inactive); for `CC1(C)Cc2c(sc(NC(=O)C(=O)NCC3CCCO3)c2C(=O)O)CO1` (configuration not stated), 1.19% (inactive); for `CCN(CC)S(=O)(=O)c1ccc(OC)c(NC(=O)CCc2c(C)noc2C)c1`, -0.44% (inactive).
In the case of `O=C(CSc1nnc(-c2ccc([N+](=O)[O-])cc2)o1)Nc1ccccn1`, the activation is -0.44% (inactive).
As to `CCCC(=O)Nc1ncnc2c1ncn2[C@@H]1O[C@@H]2OP(=O)(O)OC[C@H]2[C@H]1OC(=O)CCC`, the activation was -0.33% (inactive).
Turning to `Cc1cccn2c(=O)c(/C=C(\C#N)S(=O)(=O)c3ccc(Cl)cc3)c(N3CCC(C(N)=O)CC3)nc12`, the activation was 9.75% (inactive).
On to `CCOc1ccc2nc(/N=C/c3nc(-c4ccccc4)oc3O)sc2c1`, for which the activation is 191% (active).
As to `O=C(OCc1cn(-c2ccc(Cl)c(Cl)c2)nn1)c1ccccc1Cl`, the activation is 5.3% (inactive).
`Cc1nn(CC(=O)NC2CCCCC2)c(=O)c2cccn12`: the activation is -0.23% (inactive).
For `CCc1nnc(NC(=O)CSc2nc(SC)ns2)s1` the value was 113% (active).
For `CC1(C)O[C@H]2CC(=O)OCC23[C@H]2CC[C@@]4(C)[C@H](c5ccoc5)OC(=O)[C@H]5O[C@]54[C@]2(C)C(=O)C[C@@H]13` (some centres not stated) the value was 1.6% (inactive); for `Cn1cccc1C(=O)NNC(=O)COc1ccc(Br)cc1`, 0.35% (inactive); for `CC(=O)Nc1ccc(OC(=O)COc2ccc(Br)cc2)cc1`, 0.61% (inactive).
The same measure for `Cc1nn(C)cc1/C=C1\CCC/C(=C\c2cn(C)nc2C)C1=O`: 0.2% (inactive); for `CCOC(=O)N1CCN(C(=O)c2nn(-c3ccc(C)cc3)c(=O)c3c2c2ccccc2n3C)CC1`: 3.98% (inactive).
For `O=S(=O)(Nc1ccccc1N1CCOCC1)c1ccc(Cl)s1`, the activation is 0.68% (inactive).
The same measure for `COc1ccccc1CNC(=O)c1cc(=O)c2ccccc2o1`: -1.3% (inactive); for `Cc1cccc(N2CCN(C(=O)c3cnn4c(C(F)F)cc(-c5ccccc5)nc34)CC2)c1C`: -0.01% (inactive).
The same measure for `COCCCNC(=S)NC(=O)c1ccc([N+](=O)[O-])cc1`: -0.87% (inactive); for `CCCCCCCCCCCCN1C(=O)CSC1c1cccnc1` (configuration not stated): 1.06% (inactive).
For `CC(=O)Nc1ccccc1Sc1ccc2c3c(cccc13)C(=O)N(c1ccc(C)cc1)C2=O` the value was 87.7% (active); for `O=C(O)C1OC(C(=O)O)C2C1C(F)(F)C2(F)F` (configuration not stated), 0.58% (inactive).
Regarding `CCCCN1C(=O)C(CC(=O)NCc2cccs2)CC(C(=O)N2CCOCC2)=C1C` (configuration not stated), the activation is -1.86% (inactive).
For `COc1ccccc1N(CC(=O)N1CCCCC1)S(=O)(=O)c1ccccc1` the value was 59.4% (active).
The same measure for `CC(C)CC(O)C1CCN(C(=O)CCc2nnc(-c3ccc4c(c3)OCO4)o2)CC1` (configuration not stated): -0.38% (inactive).
In the case of `CC(c1cccnc1)N(CCN(C)C)C(=O)Nc1ccc(Cl)c(Cl)c1` (configuration not stated), the activation was 0.52% (inactive).
Turning to `O=C(N/N=C/c1cc(Br)c(O)c([N+](=O)[O-])c1)C(O)(c1ccccc1)c1ccccc1`, the activation is -0.94% (inactive).
The same measure for `CCc1ccc2oc(-c3ccc(N)cc3)nc2c1`: 0.69% (inactive); for `C=CCOc1ccc(C2/C(=C(\O)c3c(C)[nH]c(C(=O)OC)c3C)C(=O)C(=O)N2CCN(C)C)cc1` (configuration not stated): -2.8% (inactive); for `COc1cc(OC)cc(C(=O)NC(=S)N2CCN(c3ccc(C(F)(F)F)cc3[N+](=O)[O-])CC2)c1`: 2.06% (inactive).
On to `COc1cccc2c1C(=O)c1c(O)c3c(c(O)c1C2=O)CC(O)(C(C)=NNC(=O)c1ccc(Cl)c(Cl)c1)CC3OC1CC(N)C(O)C(C)O1` (configuration not stated), for which the activation was 67.3% (active).
Take `O=S(=O)(N/N=C\c1cccn1-c1ccccc1)c1ccc2ccccc2c1`: the activation was -1.5% (inactive).
The same measure for `O=C(O)c1ccc(NC(=O)C2CCCCC2)cc1`: 51.5% (active); for `CCn1cc(CN2CCN(CC(C)(C)C)C(CCO)C2)c2ccccc21` (configuration not stated): 4.34% (inactive).
For the molecule `CCCc1nc2c(c(=O)c3ccccc3n2C)c(=O)n1C1CCCCCC1`, the activation was 137% (active).
On to `N#C/C(=C/c1ccc(N2CCCCC2)o1)C(=O)NCCc1c[nH]c2ccccc12`, for which the activation is 138% (active).
For `COc1cc(NC(=O)c2ccccc2NS(=O)(=O)c2ccc(Cl)s2)cc(OC)c1` the value was 59.3% (active); for `O=C(Nc1cccc(S(=O)(=O)NC2=NCCC2)c1)C1CCCCC1`, 1.06% (inactive); for `Cc1ccccc1NC(=S)NC(=O)Cc1ccc(Cl)cc1`, 46% (inactive).
The same measure for `O=C(COC(=O)C1(c2ccc(F)cc2)CCCC1)N1CCNC1=O`: -1.56% (inactive); for `Cc1cccc(C)c1N1CCN(S(=O)(=O)N2CCOCC2)CC1`: 16.7% (inactive); for `COCCN(C(=O)CCC(=O)Nc1nccs1)C(C(=O)NC(C)(C)C)c1ccc(Cl)cc1` (configuration not stated): 0.68% (inactive).
For `O=C(O)c1cc([N+](=O)[O-])c(Nc2cccc3ccccc23)c([N+](=O)[O-])c1`, the activation is -0.94% (inactive).
The same measure for `COc1ccc(CCNC(=O)C(=O)NCC2OCCN2S(=O)(=O)c2cccs2)cc1OC` (configuration not stated): -0.25% (inactive); for `CCCc1ccc(OCC(=O)NNC(=S)NC(=O)c2ccco2)cc1`: 60.1% (active).
As to `COc1cc(OC)cc(C(=O)NC(C(=O)N2CCC2)C(C)C)c1` (configuration not stated), the activation is 2.01% (inactive).
The same measure for `COc1cc(CNCc2ccc3c(c2)OCO3)c([N+](=O)[O-])cc1OC`: -1.29% (inactive); for `Cc1cc(S(=O)(=O)c2cc3ccc(O)c(C)c3oc2=O)ccc1F`: 91.1% (active).
For `CCOC(=O)c1nnn2c3ccccc3c(=O)n(C)c12` the value was 0.18% (inactive); for `CC(C(=O)N1CCN(c2ccccc2F)CC1)c1ccc([N+](=O)[O-])cc1` (configuration not stated), -0.08% (inactive); for `CCCN1C2CCCC1CC(NC(=O)NC13CC4CC(CC(C4)C1)C3)C2` (configuration not stated), 0.55% (inactive).
Take `CC(NC(=O)c1ccc(Cl)cc1)C(=O)N1CCCCC1` (configuration not stated): the activation is 0.19% (inactive).
For the molecule `CCCn1nc(NC(=O)C(C)C)c2cc3cc(OC)ccc3nc21`, the activation was -3.44% (inactive).
The same measure for `Cc1ccc(NC(=O)CSc2nc(=O)n(CCN(C)C)c3c2CCCC3)c(C)c1`: -0.4% (inactive).
For `COc1ccc2c(c1)SC(C)CC2=O` (configuration not stated) the value was -0.7% (inactive).
For `Cc1cccc2c1-c1sc(C(=O)NCCCN3CCc4ccccc4C3)cc1CO2` the value was 3.21% (inactive).
On to `COc1ccc(Br)cc1CN(C)CC(=O)Nc1cc([N+](=O)[O-])ccc1OC`, for which the activation was 0.1% (inactive).
For `COc1ccc(Cl)cc1-n1c(=S)sc2c(=O)n(-c3ccc(F)cc3)c(SCC(=O)O)nc21` the value was -1.84% (inactive); for `COc1cc(SC#N)ccc1N=Cc1c(C)[nH]n(-c2ccc(C)cc2)c1=O`, -2.61% (inactive).
The same measure for `O=C(/C=C/c1ccc(N2CCOCC2)cc1)c1ccccc1`: 89.1% (active); for `N#Cc1c(-c2ccc(F)cc2)cc(C2CC2)nc1SCC(=O)c1cccs1`: 76.4% (active); for `Cc1cc(NS(=O)(=O)c2ccc(NC(=O)C(C)Oc3cccc(C)c3C)cc2)nc(C)n1` (configuration not stated): -1.14% (inactive).
The same measure for `Cc1cccn2c(=O)c(/C=C(\C#N)C(N)=O)c(N3CCCCCC3)nc12`: -2.5% (inactive); for `N#CC1(NC(=O)COC(=O)CCN=C2NS(=O)(=O)c3ccccc32)CCCCC1`: 8.71% (inactive).
In the case of `CCOC(=O)NC(=O)C(=CNc1cccc(OC)c1)C(=O)NC(=O)OCC`, the activation was 2.88% (inactive).
For `COC(=O)c1ccc(C(=O)OC)c(NC(=S)N2CCN(c3cc(Cl)ccc3C)CC2)c1` the value was 2.16% (inactive); for `CC1=CC(=C(C#N)c2nc3ccccc3s2)C=C(C)N1c1ccc(F)cc1F`, 119% (active).
Take `COc1ccc(S(=O)(=O)/N=C2\C=C(NS(=O)(=O)c3ccccc3)C(=O)c3ccccc32)cc1`: the activation is -1.4% (inactive).
The same measure for `Cc1nn(C)c(C)c1C(C)NC(=O)c1ccc(OC2CCN(Cc3ccccn3)CC2)cc1` (configuration not stated): 3.71% (inactive); for `CCCCNC(=O)c1ccccc1NC(=O)c1ccccc1N(C)S(C)(=O)=O`: -1.79% (inactive); for `NS(=O)(=O)c1ccc(NC(=O)COC(=O)C2(c3ccc(F)cc3)CCCC2)cc1`: -2.26% (inactive).
On to `N#C/C(=C\N1CCOCC1)S(=O)(=O)c1ccc(Cl)cc1`, for which the activation is -0.74% (inactive).
The same measure for `C=C(C)Cn1c(C)cc(C)c(S(=O)(=O)c2ccccc2C)c1=O`: -0.15% (inactive).
The same measure for `Cc1cccc(C)c1N1CCN(S(=O)(=O)N2CCCCC2)CC1`: 152% (active); for `O=C(NC(=S)NC1CCS(=O)(=O)C1)c1cccc([N+](=O)[O-])c1` (configuration not stated): 0.96% (inactive); for `C=CCOc1cccc(C2C(C(=O)c3ccc(C)o3)=C(O)C(=O)N2CCN2CCOCC2)c1` (configuration not stated): 0.15% (inactive).
In the case of `CC(C)(C)OC(=O)NCCCCCC(=O)N/N=C/c1coc2ccccc2c1=O`, the activation was -5.17% (inactive).
For the molecule `CCCc1c(C(=O)N/N=C(\C)CCc2ccc(OC)cc2)nnn1-c1nonc1N`, the activation is -0.36% (inactive).
Take `CCCCCCSc1ccc([C@@H]2[C@@H]3C(=O)N(CC)C(=O)[C@@H]3[C@]3(C(=O)OC)CCCCN23)cc1OC`: the activation is 5.06% (inactive).
For `CN(NS(=O)(=O)c1cccs1)c1ncc(C(F)(F)F)cc1Cl` the value was -0.09% (inactive).
